HepG2 tox: counter-screen for TGF-b inhibitors: cytotoxicity in HepG2 cells; HepG2 CAGA-GFP viability, ATP luminescence, 18 h; Potency, µM (doses to about 46.1 µM), for the others: at the highest dose activity change, negative = cytotoxicity, actives largely listed as cytotoxic; actives 0.76% (n = 410,000); AID 588856
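HepG2 CAGA-GFP cells (1000/well, DMEM with 1% FBS) received compound, then TGF-beta at 500 pg/mL final, and were incubated 18 hours at 37 degrees C. Viability was read by CellTiter-Glo luminescence. Media-only wells were set as complete cell-killing and DMSO as no toxicity.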
HT1080-NT tox: kills 2HG-producing HT-1080-NT fibrosarcoma cells; AID 686970; Potency, µM (highest dose often 46.1 µM), without a hit: at the highest dose activity, negative = less viability, usual class: cytotoxic; actives 1.6% (n = 360,000); HT-1080-NT fibrosarcoma viability, CellTiter-Glo ATP luminescence, 48 h;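 note: NT is the 2HG producing partner of a matched IDH1 knockdown line; 0% = DMSO-treated cells and -100% = media-only wells without cells; nearly all actives have a fitted effect of over 55% in size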
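750 cells/well, RPMI + 5% FBS; 2 h settle, compound pin-transfer, 48 h at 37 degrees C. CellTiter-Glo 10 min RT, luminescence. Normalized to DMSO and media-only wells.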
ATXN viability: reduces viability in counter-screen for ATXN expression inhibitors | S2 cells (HEK-293 line with an ATXN2-luciferase reporter) viability, CellTiter-Fluor protease fluorescence, 24 h | Potency, µM (series often up to 56.7 µM), actives largely listed as cytotoxic | actives 0.49% (n = 400,000) | AID 651635; note: nearly all actives have a fitted effect of over 40% in size
TGFb inhibitor: TGF-b pathway inhibition. HepG2 CAGA-GFP TGF-b/SMAD3 reporter, GFP fluorescence, 18 h; TGF-beta stimulated, 500 pg/mL final. Potency, µM (highest dose often 46.1 µM), for the others: at the highest dose activity, negative = inhibition, actives largely listed as inhibitors. actives 1.2% (n = 410,000); note: % is set by controls: 0 for no effect and ±100 for the full control effect; nearly all actives have a fitted effect of over 65% in size
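First, reporter cells (HEPG2 CAGA-GFP) rested 2 h at 37 degrees C. Next, compounds were pinned in and TGF-beta added to 500 pg/mL final. After 18 h, GFP was imaged per cell and summed per well.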
HT1080 IDH1KD tx: kills HT-1080 cells with IDH1 knockdown. actives 2% (n = 360,000). Potency, µM (series often up to 46.1 µM), inactives show at the top dose activity, negative = toxicity, hits mostly cytotoxic. HT-1080 IDH1 knockdown viability, ATP luminescence, 48 h;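 note: 0% = DMSO wells and -100% = cell-free medium wells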
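Viability of IDH1-knockdown HT-1080 fibrosarcoma cells was assessed by CellTiter-Glo after 48 h at 37 °C with titrated compound; concentration-effect curves were classified by fit quality and response size.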
ATXN2 expr inh: reduces ATXN2 reporter expression in HEK-293 cells. Potency, µM (series often up to 57 µM), for inactives: at the highest dose activity change, negative = inhibition, actives largely listed as inhibitors. AID 1745845. actives 0.72% (n = 360,000). HEK-293 ATXN2-luciferase reporter, luminescence, 24 h; note: % is set by controls: 0 for no effect and ±100 for the full control effect; nearly all actives have a fitted effect of over 55% in size
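qHTS (up to 57 uM final) was run with 24 h compound exposure of reporter cells at 37 °C. Each well was multiplexed: SteadyGlo luminescence measured ATXN2-luciferase expression after a fluorogenic Gly-Phe-AFC viability readout (25 uM final).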
Starred values were filed as active, the others as inactive; i = inactive; u = inconclusive; x = no result shown; [ ] = remark or other dose. Rows were chosen to be rich in hits. Some 3.8% of all compounds tested hit in one or more screens of this group. Calls come from the whole dose curve; as a rule, active = well fitted curve in the direction sought with a large enough effect; inconclusive = small, poorly fitted or top-dose-only effect, or another doubt; inactive = no such curve, though single readings can be large; an effect the other way counts as inactive or inconclusive. Potency is the fitted concentration of half-maximal effect.

SMILES | HepG2 tox | HT1080-NT tox | ATXN viability | TGFb inhibitor | HT1080 IDH1KD tx | ATXN2 expr inh
COCCNCC(=O)Nc1ccc(C)c(S(=O)(=O)N2CCCCC2)c1 | 1% | -5% | u | -9% | 5% | -38%
O=c1oc(-c2ccccc2)cc(Cl)c1Cl | -97% | 16µM* | x | 11µM* | 9.2µM* | u
c1cc2c3c(cccc3c1)C(N1CCOCC1)=N2 | 13% | 4% | x | 1% | 17% | -7%
Cc1ccc(N(Cc2cc(=O)[nH]c3ccccc23)C(=O)CCl)c(C)c1 | 22µM* | 4.6µM* | u | 18µM* | 5.2µM* | u
COc1ccccc1CNc1nc(NCCOc2ccccc2Cl)c2sccc2n1 | -64% | 23µM* | u | u | u | u
COC(=O)c1cn(Cc2ccccc2C)nn1 | 1.8µM* | 1% | i | -29% | -12% | 3%
O=C(Nc1ccc2ccccc2c1)C(c1ccc(C(F)(F)F)cc1)n1c(=O)c(-c2cc3ccccc3[nH]2)nc2ccccc21 (stereo not drawn) | x | u | x | x | 16µM* | x
COC(=O)c1ccccc1NC(=O)c1nc(S(=O)(=O)Cc2ccccc2F)ncc1Cl | 4% | x | i | -2% | x | 9%
COc1ccc(N(Cc2cccs2)C(=O)COc2cc(C)c(Cl)c(C)c2)cc1 | -28% | x | x | 16µM* | x | x
O=S(=O)(c1ccc(N2CCC(c3ccc(Cl)cc3)=N2)cc1)N(CCO)CCO | 20µM* | -21% | x | u | -29% | -27%
CCCCOc1ncnc2c1[nH]c1ccc(C)cc12 | -20% | u | i | 0% | 4.6µM* | 3%
O=C(Nc1cnn(C23CC4CC(CC(C4)C2)C3)c1)c1cnn2c(C(F)(F)F)cc(-c3ccco3)nc12 | 0% | 0% | u | -2% | -2% | 22µM*
COC(=O)C1=C(C)NC2=C(C(=O)CC(c3cccs3)C2)C1c1ccsc1 (stereo not drawn) | -12% | -7% | u | -13% | u | -24%
O=C1CC(Sc2nnnn2C2CCCCC2)C(=O)N1c1ccccc1 (stereo not drawn) | -82% | u | u | u | 5µM* | 0%
CCOc1ccc(CNC(=O)c2ccc(NC(=O)N3CCSc4ncccc43)cc2)cc1OC | 8% | x | x | -9% | x | x
Cc1cccc(NC(=O)CSc2nc3c(sc4ccccc43)c(=O)n2CCCC(=O)NC2CCCC2)c1 | -19% | x | x | -9% | x | x
S=C(NCc1ccco1)N/N=C/c1ccc(Cl)cc1 | -90% | 10% | i | 13µM* | 17% | 1%
COc1ccccc1OCc1nc(C#N)c(NCc2ccc(C)cc2)o1 | -17% | x | x | u | x | x
O=C(C#Cc1ccccc1)c1cccc([N+](=O)[O-])c1 | -29% | -17% | x | u | u | 22µM*
Cc1ccc(Cl)cc1NC(=S)N/N=C/c1cccc2ccccc12 | 11% | 3.7µM* | u | -4% | 2.6µM* | 10%
CCN(CCCNC(=O)c1nn(-c2ccc(OC)c(Cl)c2)c(=O)c2c1c1ccccc1n2C)c1ccccc1 | -12% | x | i | -10% | x | 5%
CCc1ccc(S(=O)(=O)c2nnn3c2nc(Nc2ccc(F)cc2)c2cc(Cl)ccc23)cc1 | 6% | x | i | 13% | x | 11%
Cc1ccnc2ccc(Br)cc12 | 4% | x | x | -1% | x | x
COc1ccc(F)cc1S(=O)(=O)NCC(c1ccco1)S(=O)(=O)c1ccc(F)cc1 (stereo not drawn) | -56% | x | x | u | x | x
Cc1ccccc1C(C(=O)NC1CCCC1)N(C(=O)Cn1cnc2ccccc21)c1cccc(F)c1 (stereo not drawn) | x | x | x | x | x | -6%
SMILES | HepG2 tox | HT1080-NT tox | ATXN viability | TGFb inhibitor | HT1080 IDH1KD tx | ATXN2 expr inh
COc1ccc2c(Sc3ccc(Cl)cc3)c(C(=O)N3CCC(C)CC3)[nH]c2c1 | -95% | x | u | 11µM* | x | u
Cc1cc2c(c(-c3ccc(Cl)cc3)c1)OC(CNC(=O)CCC(=O)N(C)C)C2 (stereo not drawn) | x | x | i | x | x | x
Cc1ccc(Cn2c(SCC(=O)NCc3ccccc3Cl)nc3ccsc3c2=O)cc1 | 10% | x | x | 21% | x | x
O=C(Cn1nc(-c2ccccc2)c2cnc3ccccc3c21)Nc1ccccc1 | 2% | x | i | 15% | x | 6%
N#Cc1cc(NC(=O)C(=O)O)c(Cl)c(NC(=O)C(=O)O)c1 | x | x | i | x | x | 18%
O=C(NCCCN1CCOCC1)c1cc(-c2cccs2)on1 | 0% | u | i | -21% | 11µM* | -16%
COc1cc(C(=O)OCC(=O)Nc2ccc(S(=O)(=O)NC3=NCCCCC3)cc2)cc(OC)c1OC | -9% | 1% | x | -1% | 2% | x
COc1ccc(Cl)c(-c2cc(C(=O)Nc3ccc(C)c(NS(C)(=O)=O)c3)[nH]n2)c1 | -27% | -15% | u | 23% | u | u
Cc1ccc(C(C(=O)NC(C)(C)C)N(CC2CCCO2)C(=O)c2csnn2)cc1 (stereo not drawn) | -14% | 3% | i | 19% | 20% | -3%
Cc1ccc(-c2nnc(Nc3ccccc3)o2)cc1 | -46% | u | i | 3% | 2% | 22µM*
Cc1ccccc1N1CC(c2nc3ccccc3n2CCC2CCCCC2)CC1=O (stereo not drawn) | -103% | x | x | u | x | u
CC1CN(C(=O)/C=C/c2ccc([N+](=O)[O-])s2)CC(C)O1 (stereo not drawn) | 10µM* | u | i | u | u | -24%
COc1ccc(C2Nc3ccccc3C(=O)N2c2ccccc2F)cc1COc1ccc(NC(C)=O)cc1 (stereo not drawn) | -4% | x | x | 0% | x | x
Cc1ccc(NC(=O)N(Cc2cn(C)c3ccccc23)C2CCCCC2)cc1C | -9% | x | i | 37% | x | 34%
CCOc1ccc(OCc2cccc(C(=O)Nc3ccc(CN4CCCCC4)cc3)c2)cc1 | 10µM* | 15µM* | u | 0% | u | u
CCCCCNc1nc(N2CCCC2)c2c(c1C#N)CCN(C)C2 | 22µM* | 29µM* | u | u | u | -22%
CCCCNC(=O)Cn1c(SCc2ccccc2C)nc2ccncc21 | 12% | x | x | -5% | x | x
O=C(OC(C(=O)N1CCOCC1)c1ccccc1)c1c2c(nc3ccccc13)CCCC2 (stereo not drawn) | 5% | x | x | 10% | x | x
Cc1ccc(C(=O)Oc2ccc(Cl)c3cccnc23)cc1[N+](=O)[O-] | -44% | -1% | i | 11µM* | -20% | -30%
Cc1ccc(-n2cc(CN3CCC(O)(c4ccccn4)CC3)c(-c3ccc(F)cc3)n2)cc1 | -51% | 16µM* | i | u | u | 1%
O=C(C[n+]1cccc(Br)c1)c1ccc(I)cc1 | -14% | x | x | -1% | x | x
COc1cccc(-c2sc3ccc(OC)cc3c2-c2ccc(OCCN(C)C)cc2)c1 | 14µM* | u | u | u | u | u

Source: PubChem BioAssay (National Center for Advancing Translational Sciences (NCATS))
